This excerpt belongs to a sample that is enriched for hits.
HT1080NT lethal – kills 2HG-producing HT-1080-NT fibrosarcoma cells. 360,000 compounds, 1.6% hits. Potency, µM (highest dose often 46.1 µM), for the others: at the highest dose activity, negative = less viability, actives largely listed as cytotoxic. HT-1080-NT fibrosarcoma viability, CellTiter-Glo ATP luminescence, 48 h. AID 686970;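 further: NT is the 2HG producing partner of a matched IDH1 knockdown line; potency means the concentration at half of the fitted maximal effect; 0% = DMSO-treated cells and -100% = media-only wells without cells; nearly all actives have a fitted effect of over 55% in size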
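Compounds were tested in concentration-response format on HT-1080-NT cells for 48 hours at 37 degrees C. Cell viability came from CellTiter-Glo luminescence; curves were classified by r2, response magnitude and activity.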
IL1B secr inh – inflammasome signaling inhibition, IL-1 beta readout | THP-1 LPS/ATP IL-1B secretion, AlphaLISA, 16 h; hits give low values | activity change, % at 57.5 µM | 360,000 compounds, 4.7% hits | AID 743279; in the data active means activity change below about -50%; inconclusive means mostly about -30% to -49%
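Secreted IL-1B measured by AlphaLISA bead assay after 16 h compound exposure of THP-1 cells; compounds (final up to 57.5 uM) added 1 h before LPS (250 ng/mL) and ATP (1.25 mM) stimulation; lower signal means less secretion.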
HT1080 IDH1KD tx – HT-1080 IDH1 knockdown cell toxicity (counter line); HT-1080 IDH1 knockdown viability, ATP luminescence, 48 h; 360,000 compounds, 2% hits; Potency, µM (highest dose often 46.1 µM), for the others: at the highest dose activity, negative = toxicity, usual class: cytotoxic;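 further: potency means the concentration at half of the fitted maximal effect; 0% = DMSO wells and -100% = cell-free medium wells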
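IDH1KD HT-1080 cells, 750/well, RPMI + 5% FBS; compound pinned after 2 h settling; 48 h, 37 °C; CellTiter-Glo luminescence; % activity normalised to DMSO and no-cell wells; curves fitted, classed by r2 and efficacy.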
DT40 TDP1 CPT – growth inhibition of DT40 Tdp1-/-;hTDP1 cells with camptothecin (screen for TDP1 inhibitors); Potency, µM (top dose mostly 46.2 µM), inactives show top-dose activity change, negative = growth inhibition, hits mostly inhibitors; chicken DT40 Tdp1-/-;hTDP1 cells + 20 nM CPT, ATP luminescence, 48 h; 420,000 compounds, 12% hits; AID 686979; further: potency means the concentration at half of the fitted maximal effect; nearly all actives have a fitted effect of over 55% in size
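Chicken DT40 Tdp1-/- cells complemented with human TDP1, 400 cells/well, exposed to compounds plus 20 nM camptothecin for at least 48 h at 37 C; viability read as ATP content by CellTiter-Glo luminescence.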
ALOX12 inh – ALOX12 (human) lipoxygenase inhibition; P18054; purified 12hLO, xylenol orange hydroperoxide absorbance; 580,000 compounds, 1.1% hits; Potency, µM (highest dose often 108 µM), without a hit: at the highest dose activity change, negative = inhibition, most hits filed as inhibitors; AID 1671190; further: potency means the concentration at half of the fitted maximal effect
Target sequence (P18054 whole entry, looked up): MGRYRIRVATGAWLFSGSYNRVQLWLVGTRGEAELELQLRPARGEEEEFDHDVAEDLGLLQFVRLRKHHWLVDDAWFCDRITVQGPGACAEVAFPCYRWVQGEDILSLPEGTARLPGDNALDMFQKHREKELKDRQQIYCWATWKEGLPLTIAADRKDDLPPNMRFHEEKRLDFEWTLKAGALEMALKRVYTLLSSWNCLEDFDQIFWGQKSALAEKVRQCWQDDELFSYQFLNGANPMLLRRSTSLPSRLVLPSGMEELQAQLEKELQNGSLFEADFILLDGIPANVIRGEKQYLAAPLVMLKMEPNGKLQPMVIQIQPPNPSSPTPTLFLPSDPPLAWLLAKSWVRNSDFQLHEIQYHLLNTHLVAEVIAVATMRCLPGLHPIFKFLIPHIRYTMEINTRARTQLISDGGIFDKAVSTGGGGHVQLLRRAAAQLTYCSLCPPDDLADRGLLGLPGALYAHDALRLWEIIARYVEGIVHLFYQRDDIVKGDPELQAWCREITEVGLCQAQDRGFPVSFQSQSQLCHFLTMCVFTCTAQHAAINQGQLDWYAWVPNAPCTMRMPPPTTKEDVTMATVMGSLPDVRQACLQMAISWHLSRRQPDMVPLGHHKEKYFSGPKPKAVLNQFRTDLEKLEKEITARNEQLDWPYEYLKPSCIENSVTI
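Purified human 12hLO (150 nM final) in 25 mM Hepes, 0.01% Triton X-100, pH 7.0 was preincubated 15 min at room temperature with compound. Then 40 uM arachidonic acid was added, 30 min. Hydroperoxide was read by Fe-XO absorbance ratio 573/405 nm.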
TDP1 cell noCPT – qHTS for Inhibitors of human tyrosyl-DNA phosphodiesterase 1 (TDP1): qHTS in cells in absence of CPT | DT40 Tdp1-/- hTDP1 cells, no CPT, ATP luminescence, 48 h | 420,000 compounds, 15% hits | Potency, µM (titrated, usually from 46.2 µM), for the others: at the highest dose activity change, negative = growth inhibition, hits mostly inhibitors; further: potency means the concentration at half of the fitted maximal effect; nearly all actives have a fitted effect of over 55% in size
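No-CPT arm: Tdp1-/-;hTDP1 DT40 cells (400/well) plus compounds, incubated ≥48 hr at 37 °C. Readout CellTiter-Glo luminescence.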
The depositor's hits bear a star; ? = inconclusive; / = no result given; ! = a repeat was not active; [ ] = dose if it differs, or a comment. Unless noted, the call rests on the fitted dose curve; in most records, active means well fitted curve in the direction sought with a large enough effect; inconclusive means small, poorly fitted or top-dose-only effect, or another doubt; inactive means no such curve, though single readings can be large; an effect the other way counts as inactive or inconclusive. Unless noted, on the % scale 0 is the no-effect control and ±100 the full control effect.

SMILES	HT1080NT lethal	IL1B secr inh	HT1080 IDH1KD tx	DT40 TDP1 CPT	ALOX12 inh	TDP1 cell noCPT
Cc1cc(NC(=O)CSCC(=O)N(c2ccc(F)cc2)C(C(=O)NC2CCCCC2)c2ccc(O)c(O)c2)no1 (stereo unspecified)	-6%	-50*	-6%	?	?	16µM*
CSc1ccc(C(=O)C2CCCN(C(=O)CCc3c(C)nn(C)c3C)C2)cc1 (stereo unspecified)	13µM*	-12	?	10µM*	7%	8.2µM*
COc1cc(C)ccc1OCc1cc(C(=O)N(Cc2c(C)nn(C)c2C)C2CC2)no1	1%	-2	1%	?	-3%	16µM*
Cc1cccc(NS(=O)(=O)c2cc(C(=O)Nc3ccc4oc(C)nc4c3)ccc2C)c1	/	/	/	/	14%	/
COc1ccc([N+](=O)[O-])cc1NS(=O)(=O)c1ccccc1	6%	0	11%	-6%	5%	-29%
COc1ccccc1N1CCN(Cc2nc(N)nc(Nc3ccc(C)c(Cl)c3)n2)CC1	?	-15	?	15µM*	-29%	9.2µM*
CCOC(=O)C1=C(C)N(c2ccc(OCC)cc2)C(=O)/C1=C\c1ccco1	0%	-13	?	?	?	?
O=C(NCc1ccccn1)c1cn(-c2ccccc2)nc1-c1ccc(Cl)cc1	2%	0	-6%	?	10%	26µM*
Cc1ccc(CNC(=O)N[C@@H]2CN(Cc3cccnc3)C[C@H]2CN(C)C)cc1	/	/	/	/	65%	/
COc1ccc(/C=C/CN2CCC(CO)(Cc3ccccc3Cl)CC2)cc1	23µM*	-79*	23µM*	?	?	15µM*
O=C(Nc1ccccc1OC(=O)c1ccccc1)c1ccccc1	?	59	15µM*	?	7%	29µM*
Cc1ccc(NC(=S)NCCSc2ccc(Cl)cc2)c(C)c1	3%	-6	0%	?	?	?
N#Cc1c(Nc2ccccc2)sc(C(=O)c2ccccc2)c1N	-6%	-14	-20%	-2%	141%	?
COc1ccc(-c2nnc(SC(C)C(=O)NC3CCCCC3)o2)cc1OC (stereo unspecified)	/	/	/	/	-4%	/
Cc1ccc(NC(=O)c2cc(S(=O)(=O)N3CCc4ccccc43)cn2C)cc1	8%	-10	-10%	?	336%	?
c1ccc(-c2cc3c(N4CCN(c5ccccc5)CC4)ncnc3s2)cc1	-26%	-30	-10%	?	-16%	18µM*
CCN(CC)C(=O)[C@@H]1CCC[C@@H](NC(=O)c2cc(C)on2)CN(C)C(=O)C1	/	/	/	/	37%[176 µM]	/
O=C(CSc1nc(Cl)nc2nc[nH]c12)Nc1ccc(OC(F)(F)F)cc1	/	/	/	/	21%	/
Cc1cc(C(=O)COC(=O)c2ccc(N)c([N+](=O)[O-])c2)c(C)n1-c1ccc2c(c1)OCO2	-17%	0	?	9.2µM*	-16%	5.8µM*
N#CC1=C(N)Oc2cc3c(cc2C1c1ccc(Cl)cc1)OCO3 (stereo unspecified)	0%	-2	?	?	?	?
CC(C)(C)OC(=O)[C@H](Cc1ccccc1)NC(=O)c1nc[nH]c1C(=O)N[C@@H](CCCCN)C(=O)OC(C)(C)C	0%	-10	5%	?	-17%	16µM*
COC(=O)CN1C(C)=Nc2ccc(C)cc2C1c1ccccc1 (stereo unspecified)	-4%	-53*	2%	2%	-15%	-24%
CCCCCCNC(=O)CCNC(=O)c1cccc(C)c1	/	/	/	/	14%	/
CCc1nnc(NC(=O)CCC(=O)N2CCN(Cc3ccc(C)cc3C)CC2)s1	-8%	33	-12%	?	-2%	18µM*
Nc1nc(N)c2nc(-c3ccccc3)c(N)nc2n1	2.3µM*	41	2.9µM*	15µM*	-17%	2.1µM*
SMILES	HT1080NT lethal	IL1B secr inh	HT1080 IDH1KD tx	DT40 TDP1 CPT	ALOX12 inh	TDP1 cell noCPT
COc1ccc(OC)c(/C=C/C(=O)OCC(=O)N2C(C)CCCC2C)c1 (stereo unspecified)	-5%	-28	9%	?	-2%	10µM*
CN1C(=O)[C@@](O)(CC(=O)c2ccccc2)c2cc(Br)ccc21	-2%	61	-12%	5.8µM*	0%	6.5µM*
COCCN1CCCC(CNCc2cn(C)nc2-c2ccc(Oc3ccccc3)cc2)C1 (stereo unspecified)	?	-51*	?	18µM*	-6%	5.8µM*
CC(C)c1ccc(C2=NC(c3ccncc3)=Nc3ccc(F)cc3N2)cc1	/	/	/	23µM*	?	?
CN(Cc1ccc(F)cc1)C(=O)c1cccc(S(=O)(=O)N2CCN(c3ccc(F)cc3)CC2)c1	?	-58*	-16%	16µM*	?	15µM*
CCCN1CCN(CCCNC(=O)c2cc3c(=O)[nH]c4ccc(C)cc4c3s2)CC1	21µM*	/	26µM*	?	5%	16µM*
CC(C)c1ccc(NC(=O)c2cnn3c(C(F)F)cc(-c4ccccc4)nc23)cc1	/	/	/	?	-18%	?
NC(=O)c1ncn([C@@H]2O[C@H](CNCc3c(OCc4ccccc4F)ccc4ccccc34)[C@@H](O)[C@H]2O)n1	6%	-19	7%	6%	8%	-9%
Cn1c(=O)n(C)c2cc(N3CCCCC3)c(NC(=O)c3ccccc3)cc21	?	32	23%	29µM*	-9%	?
CCC(C(=O)NCc1ccccc1)n1c(CSCCOc2ccccc2)nc2ccccc21 (stereo unspecified)	3%	-6	-4%	23µM*	1%	?
C=CCn1c(CCC(=O)O)ccc1-c1ccccc1	0%	-77*	-5%	-9%	-23%	?
O=[N+]([O-])c1cc(Br)c(OCc2nnc(-c3ccccc3)o2)c(Br)c1	1%	-13	-2%	-30%	-15%	?
Cc1ccc2[nH]cc(C(c3ccccc3)c3cccs3)c2c1 (stereo unspecified)	/	/	/	?	-30%	18µM*
Cc1nn(CC(=O)NCCc2ccccc2)c(=O)c2nn(-c3ccccc3)c(C)c12	/	/	/	-9%	-13%	-21%
Cc1ccc(-c2ccc(C(=O)Nc3ccccc3)o2)c2ccccc12	-6%	-10	-12%	?	-18%	?
COC(=O)Cc1[nH]nc2c1C1(C(=O)N(Cc3ccccc3)c3ccccc31)C(C#N)=C(N)O2 (stereo unspecified)	12%	-16	6%	-9%	-21%	-7%
CN(C)c1ccc(CNC(=O)C2CCCN(S(=O)(=O)c3ccc4c(ccn4C)c3)C2)cc1 (stereo unspecified)	/	/	/	16µM*	-17%	21µM*
Cc1ccc(C#N)c(N2CCC(c3nnc(Cn4cncn4)n3C)CC2)n1	/	/	/	/	26%	/

From PubChem BioAssay
